Experimental data published in the supplement of paper PMC11732987, “Enantioselective OTUD7B fragment discovery through chemoproteomics screening and high-throughput optimisation” (Communications Chemistry, 2025).

Key:
Experiment in all cases: log2 ratio of Biotin-Ahx-Ub-VS probe labelling (fragment/DMSO); higher = less target engagement (more negative = stronger competition), active = hit call of the paper (q ≤ 0.05, log2 ratio ≤ -1)
Conditions in all cases: compound concentration: 200 uM; treatment time: 3 h
USP9X = USP9X (UniProt Q93008)
Summary of the method: (§1)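 In triplicate, 495 µg of HEK293T lysate per sample was incubated with fragment at 200 µM or vehicle for 3 h. Biotin-Ahx-Ub-VS was then added to 0.5 µM final for 1 h, and labelled DUBs were captured with NeutrAvidin, digested with LysC and trypsin, and measured by diaPASEF LC-MS/MS. Data are average log2 fragment/vehicle ratios by unpaired t-test from global-median-normalised Spectronaut label-free quantities, restricted to proteins with ≥2 unique peptides.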

UniProt O00487 = biological target: UniProt O00487
Summary of the method: as §1

UniProt O00507 = biological target: UniProt O00507
Summary of the method: as §1

UniProt P51784 = biological target: UniProt P51784
Summary of the method: as §1

UniProt Q5T2D3 = biological target: T1, UniProt Q5T2D3
T1 sequence (whole entry): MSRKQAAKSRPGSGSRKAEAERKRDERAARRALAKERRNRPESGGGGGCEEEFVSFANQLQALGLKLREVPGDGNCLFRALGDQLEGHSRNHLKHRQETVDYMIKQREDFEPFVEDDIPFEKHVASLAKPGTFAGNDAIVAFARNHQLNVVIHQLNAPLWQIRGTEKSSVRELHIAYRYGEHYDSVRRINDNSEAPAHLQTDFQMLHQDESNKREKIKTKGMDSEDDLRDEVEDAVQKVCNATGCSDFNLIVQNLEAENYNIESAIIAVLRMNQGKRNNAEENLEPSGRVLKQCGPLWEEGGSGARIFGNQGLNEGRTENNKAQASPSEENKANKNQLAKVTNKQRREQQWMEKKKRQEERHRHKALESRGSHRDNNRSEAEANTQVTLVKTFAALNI
Summary of the method: as §1

UniProt Q8TE49 = biological target: T2, UniProt Q8TE49
T2 sequence (whole entry): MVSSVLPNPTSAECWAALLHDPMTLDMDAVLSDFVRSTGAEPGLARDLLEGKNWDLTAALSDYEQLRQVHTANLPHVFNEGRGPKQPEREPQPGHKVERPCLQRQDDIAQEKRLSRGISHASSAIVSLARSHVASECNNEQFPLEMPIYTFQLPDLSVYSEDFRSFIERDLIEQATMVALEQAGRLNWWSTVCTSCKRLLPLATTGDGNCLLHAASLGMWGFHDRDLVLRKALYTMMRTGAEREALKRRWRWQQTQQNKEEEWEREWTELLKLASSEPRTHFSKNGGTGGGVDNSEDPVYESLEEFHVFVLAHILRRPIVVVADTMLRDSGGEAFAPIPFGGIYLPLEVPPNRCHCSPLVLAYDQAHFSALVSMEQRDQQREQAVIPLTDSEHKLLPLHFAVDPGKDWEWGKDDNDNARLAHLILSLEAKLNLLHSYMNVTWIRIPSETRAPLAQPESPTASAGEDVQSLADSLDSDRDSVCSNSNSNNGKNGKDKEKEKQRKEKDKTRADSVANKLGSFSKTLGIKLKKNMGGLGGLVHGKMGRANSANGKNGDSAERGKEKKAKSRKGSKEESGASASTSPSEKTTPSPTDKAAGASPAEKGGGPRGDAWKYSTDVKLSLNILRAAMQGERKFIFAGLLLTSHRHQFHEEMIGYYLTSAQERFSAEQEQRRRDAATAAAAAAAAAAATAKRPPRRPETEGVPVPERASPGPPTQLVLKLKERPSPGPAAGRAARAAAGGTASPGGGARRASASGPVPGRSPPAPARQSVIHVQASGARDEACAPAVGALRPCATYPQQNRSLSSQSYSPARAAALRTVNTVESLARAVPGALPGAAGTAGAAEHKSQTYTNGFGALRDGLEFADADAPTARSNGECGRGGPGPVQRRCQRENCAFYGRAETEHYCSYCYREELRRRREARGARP
Summary of the method: as §1

UniProt Q9P2H5 = biological target: T3, UniProt Q9P2H5
T3 sequence (whole entry): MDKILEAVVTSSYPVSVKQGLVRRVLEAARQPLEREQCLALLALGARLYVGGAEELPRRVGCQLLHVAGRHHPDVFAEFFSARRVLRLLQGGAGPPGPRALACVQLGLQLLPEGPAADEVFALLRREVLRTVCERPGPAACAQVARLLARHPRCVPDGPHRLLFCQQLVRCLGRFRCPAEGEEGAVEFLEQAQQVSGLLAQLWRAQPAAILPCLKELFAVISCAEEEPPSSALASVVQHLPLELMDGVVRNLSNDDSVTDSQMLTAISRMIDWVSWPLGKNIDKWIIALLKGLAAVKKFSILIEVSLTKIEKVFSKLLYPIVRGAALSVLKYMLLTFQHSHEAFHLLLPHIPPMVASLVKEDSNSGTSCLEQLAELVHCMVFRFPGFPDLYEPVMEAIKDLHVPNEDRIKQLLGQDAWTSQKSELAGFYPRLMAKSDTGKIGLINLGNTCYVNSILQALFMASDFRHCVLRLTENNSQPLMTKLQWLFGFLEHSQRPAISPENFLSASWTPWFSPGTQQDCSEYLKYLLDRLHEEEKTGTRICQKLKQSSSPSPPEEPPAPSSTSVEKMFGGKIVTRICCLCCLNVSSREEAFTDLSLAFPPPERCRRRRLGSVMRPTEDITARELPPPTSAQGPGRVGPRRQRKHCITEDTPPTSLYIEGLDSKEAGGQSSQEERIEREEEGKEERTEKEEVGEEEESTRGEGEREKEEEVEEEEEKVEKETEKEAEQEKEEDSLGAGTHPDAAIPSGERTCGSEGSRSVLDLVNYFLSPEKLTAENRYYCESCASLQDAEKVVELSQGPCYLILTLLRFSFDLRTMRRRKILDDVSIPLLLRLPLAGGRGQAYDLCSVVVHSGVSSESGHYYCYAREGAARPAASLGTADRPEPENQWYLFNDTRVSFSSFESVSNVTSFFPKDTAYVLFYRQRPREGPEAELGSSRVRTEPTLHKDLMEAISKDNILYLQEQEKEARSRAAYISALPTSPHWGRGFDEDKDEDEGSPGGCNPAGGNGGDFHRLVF
Summary of the method: as §1

UniProt Q9UGI0 = biological target: T4, UniProt Q9UGI0
T4 sequence (whole entry): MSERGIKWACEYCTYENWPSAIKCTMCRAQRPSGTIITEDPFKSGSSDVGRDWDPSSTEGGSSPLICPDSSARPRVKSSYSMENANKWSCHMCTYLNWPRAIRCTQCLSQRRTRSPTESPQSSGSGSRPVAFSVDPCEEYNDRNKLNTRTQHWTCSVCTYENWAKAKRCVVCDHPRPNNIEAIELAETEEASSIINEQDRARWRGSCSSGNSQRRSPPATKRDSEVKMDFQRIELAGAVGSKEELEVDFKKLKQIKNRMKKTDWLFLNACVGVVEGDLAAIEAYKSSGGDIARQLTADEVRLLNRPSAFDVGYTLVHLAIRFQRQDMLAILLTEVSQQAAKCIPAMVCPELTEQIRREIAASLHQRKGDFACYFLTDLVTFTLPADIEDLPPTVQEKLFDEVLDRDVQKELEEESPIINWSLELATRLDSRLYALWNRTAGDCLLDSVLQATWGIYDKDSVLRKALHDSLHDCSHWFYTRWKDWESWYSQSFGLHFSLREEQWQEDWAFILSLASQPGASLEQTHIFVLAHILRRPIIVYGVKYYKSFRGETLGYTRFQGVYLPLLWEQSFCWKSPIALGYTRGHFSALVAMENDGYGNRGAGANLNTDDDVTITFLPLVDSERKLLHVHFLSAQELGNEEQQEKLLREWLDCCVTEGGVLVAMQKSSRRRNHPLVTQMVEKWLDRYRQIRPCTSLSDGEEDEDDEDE
Summary of the method: as §1

YOD1 = biological target: T5, YOD1 (UniProt Q5VVQ6)
T5 sequence (whole entry): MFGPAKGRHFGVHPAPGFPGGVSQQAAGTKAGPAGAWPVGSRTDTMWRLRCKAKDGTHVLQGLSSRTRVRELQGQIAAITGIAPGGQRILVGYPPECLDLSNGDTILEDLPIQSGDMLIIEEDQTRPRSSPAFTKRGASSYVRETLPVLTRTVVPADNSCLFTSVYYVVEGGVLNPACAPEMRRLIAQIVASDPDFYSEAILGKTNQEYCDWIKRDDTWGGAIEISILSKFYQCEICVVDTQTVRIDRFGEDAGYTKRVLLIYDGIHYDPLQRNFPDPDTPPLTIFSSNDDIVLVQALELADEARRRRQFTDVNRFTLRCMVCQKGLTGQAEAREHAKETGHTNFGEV
Summary of the method: as §1

Measured: log2 ratio of Biotin-Ahx-Ub-VS probe labelling

Chain of USP9X (Q93008 whole entry, the tested form may be a part): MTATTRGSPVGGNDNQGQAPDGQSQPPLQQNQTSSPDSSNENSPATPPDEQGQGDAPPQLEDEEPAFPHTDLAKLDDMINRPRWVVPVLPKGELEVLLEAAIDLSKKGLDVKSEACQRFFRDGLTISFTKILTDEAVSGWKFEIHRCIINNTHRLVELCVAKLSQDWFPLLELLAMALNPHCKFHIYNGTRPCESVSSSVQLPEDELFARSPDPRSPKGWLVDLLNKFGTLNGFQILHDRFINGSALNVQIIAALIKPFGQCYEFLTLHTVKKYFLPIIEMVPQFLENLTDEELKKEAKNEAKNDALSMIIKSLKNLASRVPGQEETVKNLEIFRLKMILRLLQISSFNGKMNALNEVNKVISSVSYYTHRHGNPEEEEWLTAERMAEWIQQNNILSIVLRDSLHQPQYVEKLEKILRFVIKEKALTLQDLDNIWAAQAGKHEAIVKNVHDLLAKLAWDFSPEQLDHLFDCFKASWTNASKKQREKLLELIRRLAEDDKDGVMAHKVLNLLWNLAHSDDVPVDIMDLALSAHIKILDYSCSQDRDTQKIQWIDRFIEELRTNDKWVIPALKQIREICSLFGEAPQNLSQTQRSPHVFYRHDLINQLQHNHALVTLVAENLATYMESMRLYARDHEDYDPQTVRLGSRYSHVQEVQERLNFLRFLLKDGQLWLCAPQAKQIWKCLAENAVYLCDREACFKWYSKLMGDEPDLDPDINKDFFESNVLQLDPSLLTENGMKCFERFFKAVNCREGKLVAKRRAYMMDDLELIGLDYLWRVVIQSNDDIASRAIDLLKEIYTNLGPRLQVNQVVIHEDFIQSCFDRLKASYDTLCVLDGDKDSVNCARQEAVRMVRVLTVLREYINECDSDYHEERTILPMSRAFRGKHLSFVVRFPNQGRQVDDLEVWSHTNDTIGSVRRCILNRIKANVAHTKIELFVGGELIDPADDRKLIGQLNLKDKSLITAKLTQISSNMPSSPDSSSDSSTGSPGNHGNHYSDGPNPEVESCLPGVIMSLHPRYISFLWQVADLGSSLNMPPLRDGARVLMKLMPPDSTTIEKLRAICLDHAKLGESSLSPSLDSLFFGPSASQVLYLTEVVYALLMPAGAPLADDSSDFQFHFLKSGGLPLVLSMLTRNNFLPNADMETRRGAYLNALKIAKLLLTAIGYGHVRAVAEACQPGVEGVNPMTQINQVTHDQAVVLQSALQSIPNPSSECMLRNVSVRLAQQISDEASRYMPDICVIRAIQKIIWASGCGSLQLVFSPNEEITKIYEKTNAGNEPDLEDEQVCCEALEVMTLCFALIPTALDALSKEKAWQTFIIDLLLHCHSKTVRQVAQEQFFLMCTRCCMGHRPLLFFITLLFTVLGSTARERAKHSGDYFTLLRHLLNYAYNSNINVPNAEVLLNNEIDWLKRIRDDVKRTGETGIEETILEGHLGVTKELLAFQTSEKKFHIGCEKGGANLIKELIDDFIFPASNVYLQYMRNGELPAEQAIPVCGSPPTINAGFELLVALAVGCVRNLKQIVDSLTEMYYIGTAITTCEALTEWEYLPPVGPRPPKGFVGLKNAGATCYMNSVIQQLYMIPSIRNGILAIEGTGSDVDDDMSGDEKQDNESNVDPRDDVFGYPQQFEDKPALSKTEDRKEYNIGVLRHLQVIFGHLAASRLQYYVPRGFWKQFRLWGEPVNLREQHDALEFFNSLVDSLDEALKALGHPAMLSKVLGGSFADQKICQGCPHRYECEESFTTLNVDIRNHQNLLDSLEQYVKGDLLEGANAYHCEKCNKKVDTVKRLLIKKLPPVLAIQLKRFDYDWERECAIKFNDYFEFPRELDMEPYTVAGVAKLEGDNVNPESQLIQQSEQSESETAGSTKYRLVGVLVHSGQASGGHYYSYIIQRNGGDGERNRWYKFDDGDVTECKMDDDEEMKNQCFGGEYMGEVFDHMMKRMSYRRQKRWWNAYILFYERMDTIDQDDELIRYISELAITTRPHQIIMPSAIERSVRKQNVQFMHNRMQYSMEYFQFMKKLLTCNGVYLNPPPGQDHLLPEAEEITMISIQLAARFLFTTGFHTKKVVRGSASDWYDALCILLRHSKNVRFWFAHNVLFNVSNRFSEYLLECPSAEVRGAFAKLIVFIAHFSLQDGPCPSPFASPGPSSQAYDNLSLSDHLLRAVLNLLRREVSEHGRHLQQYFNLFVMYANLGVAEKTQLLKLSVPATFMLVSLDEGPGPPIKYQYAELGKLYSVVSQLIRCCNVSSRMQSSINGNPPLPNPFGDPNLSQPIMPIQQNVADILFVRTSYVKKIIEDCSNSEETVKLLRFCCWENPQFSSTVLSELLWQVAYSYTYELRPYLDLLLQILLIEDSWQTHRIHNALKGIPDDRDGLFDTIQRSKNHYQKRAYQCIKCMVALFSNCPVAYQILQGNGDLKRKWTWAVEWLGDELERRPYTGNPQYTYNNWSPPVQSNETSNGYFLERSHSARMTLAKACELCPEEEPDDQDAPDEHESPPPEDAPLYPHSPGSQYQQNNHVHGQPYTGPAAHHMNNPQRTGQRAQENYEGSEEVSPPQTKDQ
Chain of UniProt O00487 (O00487 whole entry): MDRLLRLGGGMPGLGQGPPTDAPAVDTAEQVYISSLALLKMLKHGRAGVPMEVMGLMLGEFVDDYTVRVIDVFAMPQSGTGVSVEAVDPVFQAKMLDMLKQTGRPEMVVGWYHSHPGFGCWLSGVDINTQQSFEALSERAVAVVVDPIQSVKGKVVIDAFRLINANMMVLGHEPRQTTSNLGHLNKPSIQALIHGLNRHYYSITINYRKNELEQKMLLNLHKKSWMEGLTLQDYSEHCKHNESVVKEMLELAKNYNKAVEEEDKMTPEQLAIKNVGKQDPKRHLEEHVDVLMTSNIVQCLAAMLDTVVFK
Chain of UniProt P51784 (P51784 whole entry): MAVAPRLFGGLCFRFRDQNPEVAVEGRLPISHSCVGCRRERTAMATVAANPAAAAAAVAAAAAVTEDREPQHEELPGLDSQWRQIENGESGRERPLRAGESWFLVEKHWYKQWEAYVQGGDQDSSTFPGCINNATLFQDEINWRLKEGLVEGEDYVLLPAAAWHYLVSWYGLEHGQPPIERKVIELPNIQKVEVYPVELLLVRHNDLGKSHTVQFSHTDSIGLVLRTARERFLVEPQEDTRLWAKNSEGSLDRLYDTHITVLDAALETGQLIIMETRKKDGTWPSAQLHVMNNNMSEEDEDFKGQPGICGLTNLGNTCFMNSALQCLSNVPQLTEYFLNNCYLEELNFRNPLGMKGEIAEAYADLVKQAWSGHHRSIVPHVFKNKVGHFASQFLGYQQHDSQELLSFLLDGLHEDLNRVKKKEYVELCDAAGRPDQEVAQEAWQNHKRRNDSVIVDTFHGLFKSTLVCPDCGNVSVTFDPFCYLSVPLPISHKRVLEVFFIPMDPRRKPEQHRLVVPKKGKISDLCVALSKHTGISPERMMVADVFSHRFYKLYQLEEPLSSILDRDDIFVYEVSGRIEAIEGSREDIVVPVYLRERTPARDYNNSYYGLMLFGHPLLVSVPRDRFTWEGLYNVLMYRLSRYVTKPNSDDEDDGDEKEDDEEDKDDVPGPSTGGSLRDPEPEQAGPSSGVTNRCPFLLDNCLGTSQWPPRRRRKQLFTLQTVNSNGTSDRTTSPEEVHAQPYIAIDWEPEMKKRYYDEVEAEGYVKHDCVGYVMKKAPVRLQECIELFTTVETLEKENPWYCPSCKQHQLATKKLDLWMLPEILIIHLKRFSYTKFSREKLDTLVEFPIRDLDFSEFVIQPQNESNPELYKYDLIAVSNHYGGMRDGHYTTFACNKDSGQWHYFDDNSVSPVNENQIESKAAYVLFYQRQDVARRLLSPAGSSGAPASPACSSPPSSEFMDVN

COc1ccccc1C(C)NC(=O)CCl (centres undefined)
inactive: USP9X -0.174 | UniProt O00487 0.0235 | UniProt O00507 -0.445 | UniProt P51784 -0.212 | UniProt Q5T2D3 -0.15 | UniProt Q8TE49 -0.696 | UniProt Q9P2H5 -0.277 | UniProt Q9UGI0 -0.788 | YOD1 -0.23
